Structures are written as SMILES. Inconclusive results are not listed. Active and inactive are the calls of the source. Calls follow the shape of the dose curve; as a rule, active = well fitted cell-killing curve with a large enough effect; inconclusive = small, poorly fitted or top-dose-only effect; inactive = no such curve, though single readings can be large or run the other way.

This assay in a line: qHTS of pediatric cancer cell lines to identify multiple opportunities for drug repurposing: Primary screen for Rh41 cells (AID 1347108).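 Also: luminescence drop marks cytotoxic hits; nearly all actives have a fitted effect of over 70% in size.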 As to conditions: Rh41 rhabdomyosarcoma viability, CellTiter-Glo luminescence, 48 h; series mostly up to 46 µM; activity change, negative = cytotoxic: at the top concentration. An outline of the steps:
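ATP-based luminescence (CellTiter-Glo) quantifies viability after a 48-hour exposure. Compounds are dosed across 8 or 11 final concentrations; DMSO and 2.3 µM bortezomib serve as controls.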
Background: In qHTS, concentration-response curves come from the screen itself.
As for `C[C@@H](N)C(=O)O`, the “activity change, negative = cytotoxic” value is 2.42% (inactive).

For the molecule `CCCCCCCCCCCCCCCCCCO`, the “activity change, negative = cytotoxic” value is 18.3% (inactive).

For `C[C@@H](c1ncncc1F)C(O)(Cn1cncn1)c1ccc(F)cc1F` (stereo partly drawn), the “activity change, negative = cytotoxic” value was 17% (inactive).

For `COC(=O)c1ccc(O)cc1`, the “activity change, negative = cytotoxic” value was 14.3% (inactive).

`CC(C)(C)NCC(O)COc1cccc2c1CCC(=O)N2` (stereo not drawn): the “activity change, negative = cytotoxic” value was 17.3% (inactive).

As to `OC[C@@H](O)[C@@H](O)[C@H](O)[C@H](O)CO`, the “activity change, negative = cytotoxic” value was 10.5% (inactive).

Take `CC(=O)N[C@@H](Cc1ccc(O)cc1)C(=O)O`: the “activity change, negative = cytotoxic” value was -7.65% (inactive).

In the case of `CN1C(C)(C)CCCC1(C)C`, the “activity change, negative = cytotoxic” value is 11.4% (inactive).

Turning to `CCOC(=O)c1cccnc1`, the “activity change, negative = cytotoxic” value was 36.5% (inactive).

Turning to `O=C(NCN1CCOCC1)c1cnccn1`, the “activity change, negative = cytotoxic” value is 9.63% (inactive).

In the case of `CCN1CC(CCN2CCOCC2)C(c2ccccc2)(c2ccccc2)C1=O` (stereo not drawn), the “activity change, negative = cytotoxic” value was 15% (inactive).

`NC(=O)N[C@@H](CCC(=O)O)C(=O)O`: the “activity change, negative = cytotoxic” value was 26.5% (inactive).

In the case of `CC[N+](C)(CC)CCOC(=O)C1c2ccccc2Oc2ccccc21`, the “activity change, negative = cytotoxic” value is 14.9% (inactive).

For `NNC(=O)CP(=O)(c1ccccc1)c1ccccc1`, the “activity change, negative = cytotoxic” value was 7.67% (inactive).

`CCc1nnc(NS(=O)(=O)c2ccc(N)cc2)s1`: the “activity change, negative = cytotoxic” value is 13.1% (inactive).

For `FC(F)(F)C(Cl)Br` (stereo not drawn), the “activity change, negative = cytotoxic” value was 5.16% (inactive).

Take `Cc1c(C(=O)NCCO)[n+](=O)c2ccccc2n1[O-]`: the “activity change, negative = cytotoxic” value was 15.9% (inactive).

For `CC1(C)S[C@@H]2[C@H](N=CN3CCCCCC3)C(=O)N2[C@H]1C(=O)O`, the “activity change, negative = cytotoxic” value is 14.3% (inactive).

Consider `Cc1cccc(C(=O)O)c1O`, for which the “activity change, negative = cytotoxic” value was 7.35% (inactive).

Take `CCCCCOC(=O)Nc1nc(=O)n([C@@H]2O[C@H](C)[C@@H](O)[C@H]2O)cc1F`: the “activity change, negative = cytotoxic” value was 31.3% (inactive).

With `COc1ccccc1OC(=O)Oc1ccccc1OC`, the “activity change, negative = cytotoxic” value is 7.07% (inactive).

For `CC1(C)[C@@H](OC(=O)CCC(=O)O)CC[C@]2(C)[C@H]3C(=O)C=C4[C@@H]5C[C@@](C)(C(=O)O)CC[C@]5(C)CC[C@@]4(C)[C@]3(C)CC[C@@H]12`, the “activity change, negative = cytotoxic” value is 34.1% (inactive).

For the molecule `NCC1CCC(C(=O)Oc2ccc(CCC(=O)O)cc2)CC1` (stereo not drawn), the “activity change, negative = cytotoxic” value was 18.6% (inactive).

As to `CN(C(=O)c1c(O)c2ccccc2n(C)c1=O)c1ccccc1`, the “activity change, negative = cytotoxic” value is 24.9% (inactive).

`CCCCC1(COC(=O)CCC(=O)O)C(=O)N(c2ccccc2)N(c2ccccc2)C1=O`: the “activity change, negative = cytotoxic” value is 27.1% (inactive).

Regarding `CC[N+](CC)(CC(=O)Nc1c(C)cccc1C)Cc1ccccc1`, the “activity change, negative = cytotoxic” value was 12.3% (inactive).

Consider `O=C(O)C(S)C(S)C(=O)O` (stereo not drawn), for which the “activity change, negative = cytotoxic” value was 26.7% (inactive).

In the case of `CCCCCCCCCCCCCCCCN`, the “activity change, negative = cytotoxic” value is 13.4% (inactive).

As for `CN[C@@H]1[C@@H](O)[C@@H](O[C@@H]2[C@H](O)[C@H](O[C@H]3OC(CN)=CC[C@H]3N)[C@@H](N)C[C@H]2N)OCC1(C)O` (stereo partly drawn), the “activity change, negative = cytotoxic” value is 29% (inactive).

Take `Cc1ccc(S(=O)(=O)NC(=O)NC2CCCCC2)cc1`: the “activity change, negative = cytotoxic” value was 21.7% (inactive).

Turning to `CC(=O)Nc1ccc(C(=O)O)cc1`, the “activity change, negative = cytotoxic” value was 24.7% (inactive).

With `CCOC(=O)OC(C)OC(=O)[C@@H]1N2C(=O)[C@@H](NC(=O)[C@H](N)c3ccccc3)[C@H]2SC1(C)C` (stereo partly drawn), the “activity change, negative = cytotoxic” value was 34.3% (inactive).

For `CCCCCCCCCCOc1cc2c(=O)c(C(=O)OCC)c[nH]c2cc1OCC`, the activity change, negative = cytotoxic was 18.9% [at 4.84 µM] (inactive).

Turning to `Nc1ncnc2c1ncn2[C@@H]1O[C@H](COP(=O)(O)O)[C@@H](O)[C@H]1O`, the “activity change, negative = cytotoxic” value is 9.15% (inactive).

On to `OCC(O)CS` (stereo not drawn), for which the “activity change, negative = cytotoxic” value is 26% (inactive).

Regarding `Cc1cccc(Nc2ccccc2C(=O)O)c1C`, the “activity change, negative = cytotoxic” value is 24.8% (inactive).

As to `Cc1cc(=O)[nH]c(=S)[nH]1`, the “activity change, negative = cytotoxic” value was 25% (inactive).

In the case of `NC(N)=NCCN1CCCCCCC1`, the activity change, negative = cytotoxic was 22.2% [at 0.597 µM] (inactive).

The values are drawn from PubChem BioAssay (NCATS).
